# Shown is part of a subset that was picked to be rich in hits.
# VP16 counter: Gal4-VP16 reporter inhibition counter-screen. Drosophila S2 Gal4-VP16 UAS-luciferase, luminescence, 20 h. Potency, µM (doses to about 53.6 µM), for inactives: top-dose activity, negative = inhibition, most hits filed as inhibitors. hit rate 3.5% among 310,000. AID 2546;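 also: Gal4-VP16 expression switched on by copper sulfate through the metallothionein promoter; potency is read from the fitted curve at half-maximal effect; % is scaled to controls: 0 for no effect and ±100 for the full control effect; nearly all actives have a fitted effect of over 50% in size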
# a7 integrin act: activators of alpha7 integrin expression for muscular dystrophy. alpha7betagal myoblasts, beta-gal FDG fluorescence, 48 h. Potency, µM (doses to about 38.3 µM), for the others: at the top dose activation, most hits filed as activators. hit rate 0.064% among 350,000;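 also: potency is read from the fitted curve at half-maximal effect; 100% = response of the positive control SU9516; nearly all actives have a fitted effect of over 60% in size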
#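 Alpha7betagal+/- myoblasts (passage 13) were plated 16-24 hr, then exposed to compounds (1:260 dilution of DMSO stock) for 48 hours at 37C. After MPER lysis, β-galactosidase reporter activity was read as FDG fluorescence (ex 480/em 540) after 30 minutes.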
# ERG-DNA inh: ERG Ets/DNA interaction inhibition; P11308; fluorescence polarization, His-ERG Ets domain / labelled DNA; Potency, µM (top dose mostly 76.9 µM), without a hit: at the highest dose FP activity, negative = inhibition, actives largely listed as inhibitors; hit rate 0.028% among 370,000; active = well fitted inhibition curve with a large enough effect in the polarisation, with a control signal flat; inconclusive = small, poorly fitted or top-dose-only effect, or effect the other way, or a change in a side signal; inactive = no such curve, though single readings can be large or run the other way; the % refers to the polarisation;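 also: polarization taken with two DNA probes labelled with fluorescein and Texas red; potency is read from the fitted curve at half-maximal effect; % of control where 0% means no effect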
#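 His-tagged ERG Ets domain (1 uM in the protein solution; 300mM KCl, 50mM Tris-HCl, 1mM EDTA, 1mM DTT, pH 7.5) received compound, then a probe mix of 5 nM fluorescein-DNA and 100nM Texas-615-DNA. Fluorescence polarization was read for both dyes.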
# Giardia kill: Giardia lamblia killing; hit rate 0.15% among 340,000; activity change, % at 7.66 µM, hits read low; Giardia lamblia trophozoite viability; AID 540267; in the data active = activity change below about -80%; inconclusive = between about -30% and that limit;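 also: parasites exposed to compound for two days anaerobically before the ATP read; % is scaled to controls: 0 for no effect and ±100 for the full control effect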
#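 Giardia lamblia trophozoites (100 cells/well) were incubated with compounds for 48 h at 37 deg C under anaerobic conditions. Viability was read as ATP content by one-step luminescence after 15-30 min at room temperature.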
# RORg inh: ROR gamma (mouse) transcription inhibition; P51450; Potency, µM (series often up to 53.6 µM), for inactives: at the top dose activity change, negative = inhibition, actives largely listed as inhibitors; hit rate 5.4% among 310,000; Drosophila S2 Gal4-RORgamma UAS-luciferase reporter, 20 h; also: potency is read from the fitted curve at half-maximal effect; % is scaled to controls: 0 for no effect and ±100 for the full control effect; nearly all actives have a fitted effect of over 60% in size
# Target sequence (P51450 whole entry, looked up, the tested form may be a part): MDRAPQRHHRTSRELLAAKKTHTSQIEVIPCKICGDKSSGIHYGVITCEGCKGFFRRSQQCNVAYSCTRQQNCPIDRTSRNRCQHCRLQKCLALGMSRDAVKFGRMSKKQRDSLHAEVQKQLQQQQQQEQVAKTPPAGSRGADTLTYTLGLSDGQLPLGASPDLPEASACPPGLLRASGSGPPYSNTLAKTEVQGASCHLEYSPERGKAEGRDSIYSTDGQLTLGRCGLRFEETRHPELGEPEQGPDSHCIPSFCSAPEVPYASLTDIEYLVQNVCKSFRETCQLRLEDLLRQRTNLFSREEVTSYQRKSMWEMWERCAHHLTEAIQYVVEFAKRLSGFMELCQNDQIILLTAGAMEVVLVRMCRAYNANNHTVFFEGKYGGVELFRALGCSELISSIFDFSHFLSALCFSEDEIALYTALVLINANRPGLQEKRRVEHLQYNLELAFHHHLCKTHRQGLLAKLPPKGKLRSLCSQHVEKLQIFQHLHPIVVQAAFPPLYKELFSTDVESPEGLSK
#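 In this cell-based reporter format, copper sulfate (700 uM final) drives Gal4–ROR gamma fusion expression from a metallothionein promoter in Drosophila Schneider cells; compounds preincubated 1 hr, reporter read after 20 hr at ambient temperature.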
# * hit, by the source's call; u = inconclusive; x = not tested or not shown; ! = not active in a repeat; [ ] = dose if it differs, or a comment. Unless noted, calls follow the shape of the dose curve; as a rule, active = well fitted curve in the direction sought with a large enough effect; inconclusive = small, poorly fitted or top-dose-only effect, or another doubt; inactive = no such curve, though single readings can be large; an effect the other way counts as inactive or inconclusive.
SMILES,VP16 counter,a7 integrin act,ERG-DNA inh,Giardia kill,RORg inh
O=C(NCc1ccc2[nH]c3c(c2c1)CCCC3)N1CCOCC1,-1%,x,x,x,-1%
Cc1ccccc1Nc1c(-c2ccc(Cl)s2)nc2ccccn12,x,x,x,3,x
CN1CCN(C(=S)c2cn(Cc3cccc(F)c3)c3ccccc23)CC1,-8%,-11%,7%,11,13µM*
COc1ccc(OCC(=O)NNC(=S)NC(=O)c2ccc([N+](=O)[O-])cc2)cc1,5.6µM*,1%,-8%,7,5.6µM*
CCCCNC(=S)NNC(=O)c1ccoc1C,14%,-11%,-8%,10,8.9µM*
CC(CCN1CCOCC1)c1ccccc1 (stereo not drawn),1%,-11%,2%,7,15%
CCOC(=O)N1CCN(S(=O)(=O)c2ccc(C(=O)NNc3nc4c(C)cccc4s3)cc2)CC1,5µM*,-43%,-1%,11,10µM*
S=C(NCc1ccco1)Nc1cc(-c2ccccc2)[nH]n1,u,u,-4%,-4,6.3µM*
COc1ccc(NC(=O)Cn2c(=O)n(Cc3ccco3)c(=O)c3cc(OC)c(OC)cc32)cc1,x,x,0%,x,x
c1cncc(-c2cncnc2NCc2cccs2)c1,8%,x,x,x,20%
CC(C)c1ccc(N2C(=O)N(Cc3ccccc3Cl)c3ccccc3S2(=O)=O)cc1,x,x,2%,x,x
COc1ccc(C(=O)N/C(=C\c2ccc3c(c2)OCO3)C(=O)Nc2cccc(C(=O)O)c2)cc1,6%,10%,-13%,-24,-1%
COc1ccc(/C=N/NC(=S)N[C@H]2CC3CCC2C3)cc1 (stereo partly drawn),3.2µM*,13%,-28%,-10,0.63µM*
S=C(NCCc1ccccn1)NC1CC2CCC1C2 (stereo not drawn),u,28%,-9%,7,6.3µM*
CCCc1cc(=O)n2[nH]cc(-c3ccc(Cl)cc3)c2n1,3.2µM*,-22%,-10%,0,4.5µM*
Cc1noc(C)c1CSc1nc2ccccc2c(=O)n1-c1ccc(Cl)cc1,5%,8%[7.66 µM],1%,-3,11µM*
CNC(=O)NC(=S)NC(=O)c1cccc(Cl)c1,9%[10 µM],15%,5%,10,14µM*
O=C(O)c1cc(N=Nc2c(O)ccc3ccccc23)cc(C(=O)O)c1,0%,-4%,5%,-2,-8%
COc1cc(S(=O)(=O)N(C)C2CCCCC2)c(C)cc1C,-4%,-40%,7%,4,37%
CCOC(=O)c1n[nH]c2ccccc12,3%,-2%,-10%,-20,23%
O=C(Nc1ccc(Br)cc1)c1cccc(S(=O)(=O)Nc2ccc(Br)cc2)c1,7.9µM*,x,x,x,u
COc1ccc(C2/C=C\CN(S(=O)(=O)c3ccc(C)cc3)C(Cc3ccccc3)C(=O)N2Cc2ccc(F)cc2)cc1 (stereo not drawn),-11%,x,x,-6,10µM*
CN(C)S(=O)(=O)c1cccc(NC(=S)N/N=C/c2ccco2)c1,3.2µM*,16%,-8%,7,1.1µM*
Cc1ccc(CNC(=O)C2(C)Oc3ccccc3NC2=O)cc1 (stereo not drawn),9%,5%,0%,-5,1%
CCn1cnc2c(=O)oc3ccc(S(=O)(=O)N4CCN(c5cc(C)ccc5C)CC4)cc3c21,x,x,6%,x,x
SMILES,VP16 counter,a7 integrin act,ERG-DNA inh,Giardia kill,RORg inh
CC(NC(=O)Nc1ccccc1)C(c1cccs1)N1CCOCC1 (stereo not drawn),25%,7%,-2%,-18,u
O=C(N/N=C/c1ccc2c(c1)OCO2)c1ccc2c(c1)OCCO2,u,19%,-11%,10,-31%
Cn1ccnc1C(=O)c1cc(SCC(=O)NCc2ccccc2)nc2ccccc12,-12%,-24%,0%,-22,15%
CNC(=O)[C@@H]1C[C@H]1[C@@H](NC(=O)OCc1ccccc1)c1ccccc1,5%,u,3%,-2,13µM*!
COc1ccccc1-n1c(Cc2cccs2)n[nH]c1=S,-17%,9%,-4%,6,10µM*
O=C1CS/C(=N/N=C/c2ccncc2)N1,3%,23%,-4%,-4,-9%
Cc1onc(-c2ccccc2)c1C(=O)NN1CCOCC1,x,19%,x,-19,x
COc1c(C)cc(Br)cc1C(=O)NC(=S)NCc1ccco1,u,24%,1%,6,11µM*
CC[C@]1(c2ccccc2)NC(=O)NC1=O,-13%,x,x,x,-9%
Cc1cc(C)c(S(=O)(=O)NCc2ccccn2)cc1C,-11%,34%,5%,-1,u
O=[N+]([O-])c1ccc(Sc2ccccn2)nc1,-16%,0%,3%,8,3%
C/C(=N\NC(=O)c1cc2ccccc2cc1O)c1ccccn1,0.13µM*,0%,19%,-6,0.2µM*
NNc1nc2c(Cl)ccc(Cl)c2s1,18µM*,-1%,4%,-11,11µM*
Cc1ccc(S(=O)(=O)N2CCN(C(=O)CN3CCN(c4ccc(O)cc4)CC3)CC2)cc1,x,0%,-7%,0,x
CCOC(=O)C1=C(c2ccccc2)NC(=S)NC1c1ccc(C)c([N+](=O)[O-])c1 (stereo not drawn),11µM*,7%,x,11,u
O=C(N/N=C/c1ccc(Br)o1)c1cc([N+](=O)[O-])cc([N+](=O)[O-])c1,4.5µM*,14%,-13%,10,1.6µM*
S=c1[nH]nc(C2CCCCC2)n1/N=C/c1ccccc1,u,-18%,1%,19,8.9µM*
CCN1CNC(=S)N(Cc2ccccc2)C1,u,7%,2%,-10,16µM*
COCCc1nn2c(=O)cc(COC(=O)COc3ccccc3C)nc2s1,x,x,-1%,x,x
O=C(C1COc2ccccc2O1)N1CCN(c2nc3c(F)cccc3s2)CC1 (stereo not drawn),x,x,2%,x,x
O=C(/C=C/c1ccc(F)cc1)NC(=S)N1CCN(Cc2ccccc2)CC1,7.1µM*,-12%,5%,9,2.5µM*
Cc1cnc(NC(=O)c2cc3c(C)nn(Cc4ccccc4Cl)c3s2)s1,4.5µM*,1%,-9%,5,3.5µM*
O=S(=O)(Cc1ccccc1)N1CCN(c2nc(-c3cccs3)nc3ccccc23)CC1,x,x,x,3,x
O=C(O)CCc1nn2c3ccccc3nc2n(-c2ccccc2)c1=O,-6%,15%,-4%,1,11µM*
COc1cccc(-c2nnc3n2N=C(c2ccc(OC)cc2OC)CS3)c1,7.9µM*,x,x,x,u
Cc1ccc(C)c2[nH]c(=O)c(CN(Cc3ccco3)C(=S)NCC3CCCO3)cc12 (stereo not drawn),-15%,-19%,30%,13,39%
CCNc1nc(C23CC4CC(CC(C4)C2)C3)cs1,u,-43%,2%,-15,10µM*
CCOC(=O)C1=C(C)NC2=C(C(=O)c3ccccc32)C1c1ccc([N+](=O)[O-])o1 (stereo not drawn),5%,-22%,-6%,-95*,6%
Cc1c(-c2nsc(NC(=O)c3cccs3)n2)nnn1-c1ccc(Cl)cc1,x,x,-1%,x,x
Cc1ccc(S(=O)(=O)Oc2ccccc2/C=N/NC(=O)c2c(Cl)cnn2C)cc1,u,-39%,1%,-9,3.2µM*
